From the supplement of paper PMC8728848
This excerpt belongs to a sample that is enriched for the strongest signals.

How the values were obtained:
Assay in all cases: glycan array binding signal (z-score within array); higher = stronger binding
Settings in all cases: glycan notation: IUPAC condensed, linker removed
[1] = biological target: Gal(b1-4)GlcNAc(b1-2)Man(a1-6)[GlcNAc(b1-2)Man(a1-3)]Man(b1-4)GlcNAc(b1-4)GlcNAc
Summary of the method: (§1)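 The binding signal is a Z-score computed within each array and averaged over linkers. Arrays of the same protein sequence at different concentrations or buffers were also averaged together. Data originate from 3228 arrays in the Consortium for Functional Glycomics database, kept only where the protein sequence was available.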

[2] = biological target: Gal3S(b1-4)[Fuc(a1-3)]GlcNAc6S
Summary of the method: as §1

[3] = biological target: Gal6S(b1-4)Glc6S
Summary of the method: as §1

[4] = biological target: GalNAc(a1-3)GalNAc(a1-3)Gal(a1-4)Gal(b1-4)GlcNAc
Summary of the method: as §1

[5] = biological target: GalNAc(b1-3)Gal(a1-6)Gal(b1-4)Glc
Summary of the method: as §1

[6] = biological target: Glc(a1-6)Glc(a1-6)Glc
Summary of the method: as §1

[7] = biological target: GlcNAc(b1-2)Gal(b1-3)GalNAc
Summary of the method: as §1

[8] = biological target: GlcNAc(b1-3)Gal(b1-4)GlcNAc(b1-2)Man(a1-3)[GlcNAc(b1-3)Gal(b1-4)GlcNAc(b1-2)Man(a1-6)]Man(b1-4)GlcNAc(b1-4)GlcNAc
Summary of the method: as §1

[9] = biological target: GlcNAc(b1-3)[GlcNAc(b1-6)]Gal(b1-4)GlcNAc
Summary of the method: as §1

[10] = biological target: GlcNAc(b1-3)[GlcNAc(b1-6)]GalNAc
Summary of the method: as §1

[11] = biological target: Kdn(a2-3)Gal(b1-3)GlcNAc
Summary of the method: as §1

[12] = biological target: Man(a1-2)Man(a1-2)Man(a1-3)[Man(a1-2)Man(a1-3)[Man(a1-2)Man(a1-6)]Man(a1-6)]Man(b1-4)GlcNAc(b1-4)GlcNAc
Summary of the method: as §1

[13] = biological target: Man(a1-2)Man(a1-3)[Man(a1-2)Man(a1-6)]Man(a1-6)[Man(a1-2)Man(a1-2)Man(a1-3)]Man
Summary of the method: as §1

[14] = biological target: Man(a1-3)[Man(a1-6)]Man(a1-6)[Man(a1-3)]Man
Summary of the method: as §1

[15] = biological target: Neu5Ac(a2-3)Gal(b1-3)GlcNAc(b1-3)Gal(b1-4)GlcNAc
Summary of the method: as §1

[16] = biological target: Neu5Ac(a2-3)Gal(b1-3)[Neu5Ac(a2-3)Gal(b1-4)]GlcNAc
Summary of the method: as §1

[17] = biological target: Neu5Ac(a2-3)Gal(b1-4)GlcNAc(b1-2)Man(a1-3)[Neu5Ac(a2-6)Gal(b1-4)GlcNAc(b1-2)Man(a1-6)]Man(b1-4)GlcNAc(b1-4)GlcNAc
Summary of the method: as §1

[18] = biological target: Neu5Ac(a2-3)Gal(b1-4)GlcNAc(b1-3)GalNAc
Summary of the method: as §1

[19] = biological target: Neu5Ac(a2-3)Gal(b1-4)GlcNAc(b1-6)GalNAc
Summary of the method: as §1

[20] = biological target: Neu5Ac(a2-6)Gal(b1-4)GlcNAc(b1-2)Man(a1-3)Man(b1-4)GlcNAc(b1-4)GlcNAc
Summary of the method: as §1

[21] = biological target: Neu5Ac(a2-6)Gal(b1-4)GlcNAc(b1-2)Man(a1-3)[Man(a1-6)]Man(b1-4)GlcNAc(b1-4)GlcNAc
Summary of the method: as §1

[22] = biological target: Neu5Ac(a2-6)Gal(b1-4)GlcNAc(b1-3)Gal(b1-4)GlcNAc(b1-6)[Gal(b1-3)]GalNAc
Summary of the method: as §1

[23] = biological target: Neu5Ac(a2-6)Gal(b1-4)GlcNAc(b1-3)GalNAc
Summary of the method: as §1

[24] = biological target: Neu5Ac(a2-8)Neu5Ac(a2-3)[GalNAc(b1-4)]Gal(b1-4)Glc
Summary of the method: as §1

[25] = biological target: Neu5Ac9Ac(a2-6)Gal(b1-4)GlcNAc
Summary of the method: as §1

[26] = biological target: Neu5Gc(a2-8)Neu5Gc(a2-3)Gal(b1-4)GlcNAc
Summary of the method: as §1

[27] = biological target: Neu5Gc(b2-6)Gal(b1-4)GlcNAc
Summary of the method: as §1

B1: UEA-I (Ulex europaeus), P22972 (protein)
chain: SDDLSFKFKNFSQNGKDLSFQGDASVIETGVLQLNKVGNNLPDETGGIARYIAPIHIWNCNTGEVASFITSFSFFMETSANPKAATDGLTFFLAPPDSPLRRAGGYFGLFEDTKDNDSSYQTVAVEFDTIGSPVNFDDPGFPHIGIDVNRVKSINAERWNKRYGLNNVANVEIIYEASSKTLTASLTYPSDQTSISVTSIVDLKEILPEWVSVGFSGGTYIGRQATHEVLNWYFTSNLINTNS
In the case of B1, the “glycan array binding signal (z-score)” value [1] is reported as -0.155, the “glycan array binding signal (z-score)” value [2] is reported as -0.212 and the “glycan array binding signal (z-score)” value [3] is reported as -0.098. The “glycan array binding signal (z-score)” value [4] was -0.179, the “glycan array binding signal (z-score)” value [5] was -0.21 and the “glycan array binding signal (z-score)” value [6] was -0.204. For the same binder, the “glycan array binding signal (z-score)” value [7] was -0.195, the “glycan array binding signal (z-score)” value [8] was -0.128 and the “glycan array binding signal (z-score)” value [9] was -0.266. The “glycan array binding signal (z-score)” value [10] was -0.17, the “glycan array binding signal (z-score)” value [11] was -0.222 and the “glycan array binding signal (z-score)” value [12] was -0.378. For the same binder, the “glycan array binding signal (z-score)” value [13] was -0.191, the “glycan array binding signal (z-score)” value [14] was -0.125 and the “glycan array binding signal (z-score)” value [15] was -0.274. The “glycan array binding signal (z-score)” value [16] was -0.122, the “glycan array binding signal (z-score)” value [17] was -0.209 and the “glycan array binding signal (z-score)” value [18] was -0.22. For the same binder, the “glycan array binding signal (z-score)” value [19] was -0.243, the “glycan array binding signal (z-score)” value [20] was -0.227 and the “glycan array binding signal (z-score)” value [21] was -0.216. For the same binder, the “glycan array binding signal (z-score)” value [22] was -0.032, the “glycan array binding signal (z-score)” value [23] was -0.148 and the “glycan array binding signal (z-score)” value [24] was -0.259. For the same binder, the “glycan array binding signal (z-score)” value [25] was -0.244, the “glycan array binding signal (z-score)” value [26] was -0.238 and the “glycan array binding signal (z-score)” value [27] was -0.1.
